Screening results from PubChem BioAssay.
N-glyco inh = N-linked glycosylation inhibition; D54 ERlucT glycosylation luciferase reporter, 24 h; percent of 100 nM tunicamycin response; reporter increase, % at 12.5 µM; 360,000 compounds, 0.23% hits;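 active = mean luciferase reporter signal, scaled so untreated is 0 and the glycosylation-blocking control 100, at or above a set limit in every replicate; inconclusive = mean reaches the limit but not every replicate does; inactive = mean below the limit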;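 note: luciferase carries N-glycosylation sites so blocking glycosylation raises the light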
EBV LMP1 NFkB = Epstein-Barr LMP1 NF-kappaB reporter inhibition; LMP1-induced NF-kappaB luciferase reporter cells, luminescence; inhibition, % at 12.5 µM; 350,000 compounds, 0.69% hits; AID 504558; in the data active = inhibition above about 41%; inconclusive = no clear call, values can overlap the other calls
Env fusion inh = HIV envelope-mediated fusion inhibition; HeLa-JRFL Env/CEM21 cell fusion, luciferase; inhibition, % at 12.3 µM; 360,000 compounds, 1.1% hits;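 active = mean replicate inhibition score of at least 50 and every replicate individually at or above 50; inconclusive = only one of the two criteria met; inactive = mean below 50 and not all replicates reaching 50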
PAX8 reporter = PAX8 transcriptional activity inhibition; AID 652154; inhibition, % at 12.6 µM; RMG-I TPO-luciferase reporter, SteadyGlo, 24 h; 360,000 compounds, 1.2% hits;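 active = mean replicate inhibition at least 60% with every replicate also reaching 60%; inconclusive = only one of the two criteria is met; inactive = mean below 60% and not all replicates reaching 60%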;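 note: luciferase light reporting Pax8 driven TPO promoter activity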
Shn3 inh set2 = reduces Shn3 3'UTR luciferase signal in osteoblasts; Clone20 osteoblast Shn3 3'UTR firefly luciferase, 24 h; inhibition, % at 12.5 µM; 360,000 compounds, 0.52% hits;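 active = mean inhibition of at least 75% with every replicate also reaching 75%; inconclusive = mean inhibition at least 75% but some replicate below; inactive = mean inhibition below 75%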
NSD2 inh = NSD2 (human) methyltransferase inhibition; 310,000 compounds, 0.54% hits; inhibition, % at 12.5 µM; O96028; NSD2 peptide methylation, AlphaScreen, 120 min; in the data active = inhibition above about 50%
Large screens that a line does not name were inactive; [ ] = another dose, or the depositor's remark. In the library only some 2.8% were active in any assay of this set; here they are far more common.

CN(C)c1ccnc(Nc2ccccc2)c1C#N	none
CC(=O)N(C)C[C@H]1Oc2cc(Br)ccc2S(=O)(=O)N([C@@H](C)CO)C[C@@H]1C	none (no result: N-glyco inh, EBV LMP1 NFkB, PAX8 reporter, Shn3 inh set2, NSD2 inh)
Cc1ccc(S(=O)(=O)N(C)C[C@H]2Oc3ncc(Br)cc3C(=O)N([C@@H](C)CO)C[C@@H]2C)cc1	Env fusion inh 77.4[16.7 µM] (no result: N-glyco inh, EBV LMP1 NFkB, Shn3 inh set2, NSD2 inh)
Cc1nc2ccccc2c2oc(C(=O)NCc3ccc4c(c3)OCO4)cc12	Env fusion inh 88 (no result: NSD2 inh)
CO[C@@H]1CC[C@H]2CCOc3ccc(C#N)cc3C(=O)N(C)C[C@@H](C)C(=O)N(C)C[C@H]1O2	none (no result: N-glyco inh, EBV LMP1 NFkB, Shn3 inh set2, NSD2 inh)
Cc1cccc(S(=O)(=O)N2C[C@H](O)COC[C@H]3O[C@H](CC(=O)Nc4ccc(-c5ccccc5)cc4)CC[C@@H]32)c1	none (no result: N-glyco inh, EBV LMP1 NFkB, Shn3 inh set2, NSD2 inh)
O=C(Nc1ccc(Oc2ccccc2)cc1)C1CCN(c2c3c(nc4ncnn24)CCC3)CC1	Env fusion inh 103 (no result: PAX8 reporter)
CCCCNC(=O)C(Sc1ccccc1)c1ccccc1 (stereo not drawn)	PAX8 reporter 145 (no result: Env fusion inh)
CCN(CC)c1ccc(CNc2nc3ccccc3n2CCN2CCCCC2)cc1	Shn3 inh set2 92
Cc1noc(C)c1S(=O)(=O)N(C)C[C@H]1Oc2c(NS(=O)(=O)c3cn(C)cn3)cccc2C(=O)N([C@H](C)CO)C[C@H]1C	none (no result: N-glyco inh, EBV LMP1 NFkB, PAX8 reporter, Shn3 inh set2, NSD2 inh)
COC(=O)[C@@]12C[C@@H](CC(=O)N3CCN(C(=O)c4ccco4)CC3)C(=O)N(Cc3ccco3)C1=CCC(C)(C)C2	PAX8 reporter 87 (no result: N-glyco inh, EBV LMP1 NFkB, Shn3 inh set2, NSD2 inh)
C[C@@H]1CN([C@@H](C)CO)C(=O)c2cc(NC(=O)Nc3ccc(C(F)(F)F)cc3)ccc2O[C@@H]1CN(C)C(=O)Nc1ccc(F)cc1	none (no result: N-glyco inh, EBV LMP1 NFkB, PAX8 reporter, Shn3 inh set2, NSD2 inh)
Cc1ccc(S(=O)(=O)Nc2ccc3c(c2)CC(=O)N([C@@H](C)CO)C[C@@H](C)[C@@H](CN(C)Cc2ccc(C(F)(F)F)cc2)O3)cc1	PAX8 reporter 62.0 (no result: N-glyco inh, EBV LMP1 NFkB, Shn3 inh set2, NSD2 inh)
O=C(C[C@H]1C[C@H]2c3cc(NC(=O)Nc4ccccc4)ccc3O[C@H]2[C@@H](CO)O1)NCc1ccccn1	none (no result: N-glyco inh, EBV LMP1 NFkB, Shn3 inh set2, NSD2 inh)
O=C(c1ccc(Cl)c(Cl)c1)N1CCC(=O)N([C@H](COCc2cccc(C(F)(F)F)c2)Cc2ccccc2)CC1	Env fusion inh 92 (no result: N-glyco inh, EBV LMP1 NFkB, Shn3 inh set2, NSD2 inh)
O=C(C[C@H]1CC[C@H]2NC[C@H](O)COC[C@@H]2O1)NCc1ccc(Oc2ccccc2)cc1	none (no result: N-glyco inh, EBV LMP1 NFkB, Shn3 inh set2, NSD2 inh)
Oc1ccc(Nc2nc(-c3ccccc3)nc3ccccc23)cc1	none (no result: Env fusion inh, PAX8 reporter)
C[C@@H]1CN([C@@H](C)CO)C(=O)c2cc(NC(=O)Nc3ccc(F)cc3)ccc2O[C@@H]1CN(C)Cc1ccc(Oc2ccccc2)cc1	PAX8 reporter 75, Shn3 inh set2 inconclusive (no result: NSD2 inh)
Cc1ccc(S(=O)(=O)Nc2ccc3c(c2)CC(=O)N([C@H](C)CO)C[C@H](C)[C@H](CN(C)Cc2ccc(C(F)(F)F)cc2)O3)cc1	none (no result: N-glyco inh, EBV LMP1 NFkB, Shn3 inh set2, NSD2 inh)
O=S(=O)(c1ccccc1Cl)N1CCCC1c1nc(-c2ccc(Cl)cc2)no1 (stereo not drawn)	Env fusion inh 82
CCOc1cc(N2CCOCC2)c(OCC)cc1NC(=O)C(C)C	none
O=C(CCN1C(=O)C2C3C=CC(C3)C2C1=O)N1CCN(c2ccccc2F)CC1 (stereo not drawn)	none (no result: Env fusion inh, PAX8 reporter)
O=C([C@@H]1[C@@H](CO)[C@@H]2Cn3c(ccc(-c4ccncc4)c3=O)[C@@H]2N1CCC(F)(F)F)N1CCCCC1	none (no result: N-glyco inh, EBV LMP1 NFkB, Env fusion inh, Shn3 inh set2, NSD2 inh)
O=C(NCC1(N2CCCCC2)CCCCC1)c1ccc(NS(=O)(=O)c2ccccc2)cc1	none
Cn1c(=O)[nH]c(=O)c2c1nc(N1CCNCC1)n2Cc1cccc2ccccc12	Env fusion inh 58
O=C(NCC1CC1)[C@H]1[C@H](CO)[C@H]2Cn3c(ccc(-c4ccccc4)c3=O)[C@H]2N1CC1CC1	none (no result: N-glyco inh, EBV LMP1 NFkB, Env fusion inh, Shn3 inh set2, NSD2 inh)
CC(C)C[C@@]12C(=O)N(c3cccc(Br)c3)C(=O)N1[C@H](c1ccc(Cl)cc1)[C@@H]1C(=O)N(C3CCCCC3)C(=O)[C@@H]12	Env fusion inh 70 (no result: NSD2 inh)
COc1cccc(/C=C2\SC(=S)N(CCCC(=O)N3CCCCC3CCO)C2=O)c1 (stereo not drawn)	PAX8 reporter 67
NC(=Nc1nc(-c2ccccn2)cc2ccccc12)c1ccccn1	EBV LMP1 NFkB 67.4, Shn3 inh set2 87.8
O=C1[C@H]2[C@@H](c3ccc(Cl)cc3)N3C(=O)N(c4cccc(F)c4)C(=O)[C@@]3(Cc3ccc(Cl)cc3)[C@H]2C(=O)N1C1CCCCC1	none (no result: Env fusion inh, PAX8 reporter, NSD2 inh)
CC(C)NC(=O)N(C)C[C@H]1Oc2ccc(NS(=O)(=O)c3ccc(F)cc3)cc2CC(=O)N([C@@H](C)CO)C[C@H]1C	none (no result: N-glyco inh, EBV LMP1 NFkB, Env fusion inh, Shn3 inh set2, NSD2 inh)
O=C1C(=O)N(CCO)C(c2ccccc2)/C1=C(\O)c1ccccc1 (stereo not drawn)	none (no result: NSD2 inh)
C[C@@H]1CN([C@H](C)CO)S(=O)(=O)c2ccc(-c3ccc(C#N)cc3)cc2O[C@@H]1CN(C)CC1CC1	none (no result: N-glyco inh, EBV LMP1 NFkB, PAX8 reporter, Shn3 inh set2, NSD2 inh)
O=C(NC1CCCCC1)N1CCN(c2ccc([N+](=O)[O-])cc2)CC1	EBV LMP1 NFkB 75
N#CC(C#N)c1ccnc2ccccc12	EBV LMP1 NFkB 43
O=C(c1ccc(=O)oc1)N1CCCc2ccccc21	NSD2 inh 91.7 (no result: Env fusion inh, PAX8 reporter)
